# Data: PubChem BioAssay (NCATS)
# Several values for one entry are separate records, joined by “and”; a condition that tells them apart may be missing. Identical values can stand only once. Results filed as inconclusive are left out. The source holds several records for some structures; these can differ, active in one and inactive in another. Activity calls are given as the source filed them. Unless noted, calls come from the whole dose curve; as a rule, active = well fitted inhibition curve with a large enough effect; inconclusive = small, poorly fitted or top-dose-only effect; inactive = flat fitted curve, though single readings scatter.
# Biological target: Thyroid hormone receptor beta (Homo sapiens) (UniProt P10828)
# Sequence (P10828 whole entry, looked up): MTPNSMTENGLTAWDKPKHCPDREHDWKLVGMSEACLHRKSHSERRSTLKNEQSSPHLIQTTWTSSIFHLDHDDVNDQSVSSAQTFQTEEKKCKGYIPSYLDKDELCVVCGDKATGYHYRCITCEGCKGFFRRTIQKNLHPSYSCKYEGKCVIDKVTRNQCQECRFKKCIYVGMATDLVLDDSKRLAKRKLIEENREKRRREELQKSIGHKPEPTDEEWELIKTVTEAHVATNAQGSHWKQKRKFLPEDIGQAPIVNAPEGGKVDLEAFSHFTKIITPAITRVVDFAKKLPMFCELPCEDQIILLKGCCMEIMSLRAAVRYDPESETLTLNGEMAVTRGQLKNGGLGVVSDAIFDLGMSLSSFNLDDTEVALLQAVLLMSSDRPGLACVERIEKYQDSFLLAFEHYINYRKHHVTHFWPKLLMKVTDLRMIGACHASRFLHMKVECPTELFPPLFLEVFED
# Test: qHTS assay for small molecule antagonists of thyroid hormone receptor beta signaling (AID 588547; active = well fitted inhibition curve with a large enough effect in the signal ratio, with a control signal flat, not every such curve was filed as active; the % refers to the signal ratio;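 note: cells stimulated with 0.4 nM T3 agonist during compound exposure; % is set by controls: 0 for no effect and ±100 for the full control effect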)
# Conditions: TR-UAS-bla HEK293, beta-lactamase ratio, antagonist mode, 18 h
# Procedure, shortened: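 Inhibition of T3-driven (0.4nM final) beta-lactamase reporter activity was measured over 0.59 nM to 92 uM compound after 18 h at 37 C. The cells were GripTite HEK293 TR-UAS-bla in charcoal/dextran-stripped serum, with CCF4 ratio read-out and IC50 from Hill fits.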
row,Structure (SMILES),activity change % (negative = inhibition)
1,Oc1c(Br)cc(Br)cc1Br,15.6% (inactive)
2,CNC(=O)Oc1cccc2ccccc12,-1.73% (inactive) and -9.05% (inactive)
3,COP(=O)(OC)OC=C(Cl)Cl,-21% (inactive) and -1.19% (inactive) and -2.09% (inactive)
4,O=c1n(Cl)c(=O)n(Cl)c(=O)n1Cl,4.09% (inactive)
5,O=C(NC(=O)c1c(F)cccc1F)Nc1cc(Cl)c(OC(F)(F)C(F)C(F)(F)F)cc1Cl (stereo not given),4.04% (inactive)
6,N#Cc1nn(-c2c(Cl)cc(C(F)(F)F)cc2Cl)c(N)c1S(=O)C(F)(F)F (stereo not given),-25.5% (inactive)
7,CCC(=O)O[C@H]1CC[C@H]2[C@@H]3CCC4=CC(=O)CC[C@]4(C)[C@H]3CC[C@]12C,4.79% (inactive)
8,CCOP(=S)(OCC)O/N=C(\C#N)c1ccccc1,19.6% (inactive)
9,CCNc1nc(Cl)nc(NCC)n1,3.97% (inactive)
10,CCCCCCCCC(=O)NCc1ccc(O)c(OC)c1,5.83% (inactive)
11,C[C@@H]1C[C@@H]([C@H](O)CC2CC(=O)NC(=O)C2)C(=O)[C@@H](C)C1,-37.8% (inactive)

# Biological target: Voltage-gated inwardly rectifying potassium channel KCNH2 (Homo sapiens) (UniProt Q12809)
# Sequence (Q12809 whole entry, looked up): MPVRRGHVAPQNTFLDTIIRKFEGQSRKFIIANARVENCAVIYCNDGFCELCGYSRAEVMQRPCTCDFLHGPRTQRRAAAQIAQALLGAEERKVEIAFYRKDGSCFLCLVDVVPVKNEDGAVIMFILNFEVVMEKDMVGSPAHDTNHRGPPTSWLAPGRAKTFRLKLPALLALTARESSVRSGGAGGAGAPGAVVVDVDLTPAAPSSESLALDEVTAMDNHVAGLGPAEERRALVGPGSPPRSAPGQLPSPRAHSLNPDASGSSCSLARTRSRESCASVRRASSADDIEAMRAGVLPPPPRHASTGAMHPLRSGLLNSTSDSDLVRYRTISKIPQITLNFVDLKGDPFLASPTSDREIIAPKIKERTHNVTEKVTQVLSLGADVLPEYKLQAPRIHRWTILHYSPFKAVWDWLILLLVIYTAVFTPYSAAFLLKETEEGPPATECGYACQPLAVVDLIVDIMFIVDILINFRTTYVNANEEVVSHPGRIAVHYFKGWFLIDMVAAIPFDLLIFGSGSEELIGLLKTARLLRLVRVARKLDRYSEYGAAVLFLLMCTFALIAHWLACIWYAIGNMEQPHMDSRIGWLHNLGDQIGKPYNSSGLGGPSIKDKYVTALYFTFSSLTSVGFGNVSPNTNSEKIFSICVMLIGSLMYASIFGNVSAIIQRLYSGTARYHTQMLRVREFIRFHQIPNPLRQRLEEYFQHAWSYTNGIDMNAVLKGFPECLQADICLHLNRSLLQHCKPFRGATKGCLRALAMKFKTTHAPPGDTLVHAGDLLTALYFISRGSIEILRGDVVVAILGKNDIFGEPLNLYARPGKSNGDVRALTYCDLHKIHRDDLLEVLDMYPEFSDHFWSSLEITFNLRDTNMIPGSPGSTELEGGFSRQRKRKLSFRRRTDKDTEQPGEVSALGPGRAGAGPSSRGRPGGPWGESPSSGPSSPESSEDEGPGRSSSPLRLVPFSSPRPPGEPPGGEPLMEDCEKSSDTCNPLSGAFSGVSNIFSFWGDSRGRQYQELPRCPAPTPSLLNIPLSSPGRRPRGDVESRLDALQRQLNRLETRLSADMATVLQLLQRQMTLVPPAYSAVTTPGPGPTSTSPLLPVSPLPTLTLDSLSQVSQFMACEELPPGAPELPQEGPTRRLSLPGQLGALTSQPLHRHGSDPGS
# Test: qHTS Assay for Small Molecule Inhibitors of the Human hERG Channel Activity (AID 588834);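 note: lower thallium flux fluorescence means stronger hERG block; nearly all actives have a fitted effect of over 50% in size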; note: potency is the fitted concentration of half-maximal effect; for activity change, negative = inhibition: top concentration of the series differs between compounds; % is set by controls: 0 for no effect and ±100 for the full control effect
# Conditions: U2OS BacMam hERG, FluxOR thallium flux fluorescence; series mostly up to 46.1 µM; activity change, negative = inhibition: at the top concentration
# Procedure, shortened: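 Measured: FluxOR fluorescence after thallium stimulation in U2OS cells transduced with hERG by baculovirus. Compounds pre-incubated around 10 min; medium Opti-MEM with 2% FCS. AC50 from Hill equation.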
Structure (SMILES),"activity change, negative = inhibition",Potency
COCC(=O)N(c1c(C)cccc1C)C(C)C(=O)OC (stereo not given),14.6% (inactive),–
Oc1c(Br)cc(Br)cc1Br,–,inactive
CNC(=O)Oc1cccc2ccccc12,–,inactive
Clc1ccc(C(OCCN2CCCCC2)c2ccccc2)cc1 (stereo not given),–,0.891 µM (active)
CN(C)C(=O)Oc1cc(OC(=O)N(C)C)cc(C(O)CNC(C)(C)C)c1 (stereo not given),5.93% [at 20.6 µM] (inactive),–
C=CCN1CC[C@]23CCCC[C@H]2[C@H]1Cc1ccc(O)cc13,17.1% (inactive),–
COP(=S)(OC)Oc1ccc(Sc2ccc(OP(=S)(OC)OC)cc2)cc1,-16.3% (inactive),–
CN(C)c1ccc(C(=C2C=CC(=[N+](C)C)C=C2)c2ccccc2)cc1,-26.4% (inactive),–
COP(=O)(OC)OC=C(Cl)Cl,–,inactive
C[C@H](N)[C@H](O)c1ccc(O)c(O)c1,3.75% (inactive),–
Oc1ccc(Cl)cc1Cc1cc(Cl)ccc1O,-18.3% (inactive),–
O=c1n(Cl)c(=O)n(Cl)c(=O)n1Cl,-17.4% (inactive),–
O=C(NC(=O)c1c(F)cccc1F)Nc1cc(Cl)c(OC(F)(F)C(F)C(F)(F)F)cc1Cl (stereo not given),-2.8% (inactive),–
C[C@@H]1O[C@@H](O[C@@H]2C=C3CC[C@@H]4[C@H](CC[C@]5(C)[C@@H](c6ccc(=O)oc6)CC[C@]45O)[C@@]3(C)CC2)[C@H](O)[C@H](O)[C@H]1O,-22.4% [at 20.6 µM] (inactive),–
N#Cc1nn(-c2c(Cl)cc(C(F)(F)F)cc2Cl)c(N)c1S(=O)C(F)(F)F (stereo not given),2.93% (inactive),–
CC1=C2[C@H]3OC(=O)[C@@H](C)[C@@H]3CC[C@@]2(C)C=CC1=O,-2.03% (inactive),–

Structure (SMILES),"activity change, negative = inhibition",Potency
CCC(=O)O[C@H]1CC[C@H]2[C@@H]3CCC4=CC(=O)CC[C@]4(C)[C@H]3CC[C@]12C,-15.4% [at 20.6 µM] (inactive),–
CN(C)C(=S)SSC(=S)N(C)C,–,inactive and 44.7 µM (active)
O=C(CCl)c1ccc(Cl)cc1Cl,-18.4% [at 92.2 µM] (inactive),–
C[C@@H]1CN(C2CCC(C#N)(c3ccc(F)cc3)CC2)CC[C@]1(C(=O)O)c1ccccc1 (stereo not given in full),-23.9% [at 20.6 µM] (inactive),–
c1cc(CN2CCCCC2)cc(OCCCNc2nc3ccccc3s2)c1,–,12.6 µM (active)
CC[n+]1c(-c2ccccc2)c2cc(N)ccc2c2ccc(N)cc21,–,inactive
CCC1(c2cccc(O)c2)CCCCN(C)C1 (stereo not given),-11.7% [at 20.6 µM] (inactive),–
CCNc1nc(Cl)nc(NCC)n1,9.04% (inactive),–
CCCCCCCCC(=O)NCc1ccc(O)c(OC)c1,–,inactive
COP(=O)(OC)C(O)C(Cl)(Cl)Cl (stereo not given),-4.99% (inactive),–
C[N+]1(C)[C@@H]2CC[C@H]1CC(OC(=O)C(CO)c1ccccc1)C2 (stereo not given in full),–,inactive
C[C@H]1C(=O)O[C@@H]2CCN3CC=C(COC(=O)[C@](C)(O)[C@]1(C)O)[C@H]23,-23.1% (inactive),–
NC(N)=N/N=C/c1c(Cl)cccc1Cl,-10.9% (inactive),–
C[C@@H]1C[C@@H]([C@H](O)CC2CC(=O)NC(=O)C2)C(=O)[C@@H](C)C1,–,inactive

# Biological target: Luciferin 4-monooxygenase (Photinus pyralis) (UniProt P08659)
# Sequence (P08659 whole entry, looked up): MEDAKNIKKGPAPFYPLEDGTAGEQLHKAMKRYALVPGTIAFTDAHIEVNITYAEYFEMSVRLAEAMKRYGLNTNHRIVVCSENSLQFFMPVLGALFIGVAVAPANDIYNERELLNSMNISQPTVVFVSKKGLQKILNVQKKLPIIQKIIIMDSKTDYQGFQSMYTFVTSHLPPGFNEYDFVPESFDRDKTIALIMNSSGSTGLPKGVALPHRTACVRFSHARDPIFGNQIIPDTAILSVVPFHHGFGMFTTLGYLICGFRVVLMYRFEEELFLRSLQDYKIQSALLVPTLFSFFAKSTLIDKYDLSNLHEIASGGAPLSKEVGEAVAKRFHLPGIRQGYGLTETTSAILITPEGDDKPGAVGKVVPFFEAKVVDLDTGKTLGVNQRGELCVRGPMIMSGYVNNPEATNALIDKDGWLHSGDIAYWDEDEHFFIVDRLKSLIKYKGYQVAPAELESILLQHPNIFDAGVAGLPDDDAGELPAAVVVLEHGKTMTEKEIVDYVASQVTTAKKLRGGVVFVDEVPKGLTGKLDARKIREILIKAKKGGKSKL
# Test: Biochemical firefly luciferase enzyme assay for NPC (AID 624030); note: nearly all actives have a fitted effect of over 70% in size; note: potency is the fitted concentration of half-maximal effect;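 for activity change, negative = inhibition: purified P. pyralis luciferase at 10 nM with luciferin and ATP substrate; 0% = DMSO and -100% = full luciferase inhibition by PTC124 control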
# Conditions: purified P. pyralis luciferase, luminescence, 5 min; series mostly up to 58.6 µM; activity change, negative = inhibition: at the top concentration
# Procedure, shortened: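 Direct inhibition of firefly luciferase enzyme (10 nM final, 50 mM Tris Acetate) assessed by luminescence within 5 minutes. Percent activity scaled between DMSO and PTC124 positive control, with concentration-effect curves classified by fit quality and response.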
Structure (SMILES),"activity change, negative = inhibition",Potency
COCC(=O)N(c1c(C)cccc1C)C(C)C(=O)OC (stereo not given),-8.14% (inactive),–
Oc1c(Br)cc(Br)cc1Br,-11.6% (inactive),–
CNC(=O)Oc1cccc2ccccc12,-13.4% (inactive),–
COP(=S)(OC)Oc1ccc(Sc2ccc(OP(=S)(OC)OC)cc2)cc1,–,25.6 µM (active)
C=CCOC(Cn1ccnc1)c1ccc(Cl)cc1Cl (stereo not given),-1.59% (inactive),–
COP(=O)(OC)OC=C(Cl)Cl,-1.07% (inactive),–
Cc1ccc(N=CN(C)C=Nc2ccc(C)cc2C)c(C)c1,-11.9% (inactive),–
O=c1n(Cl)c(=O)n(Cl)c(=O)n1Cl,0.485% (inactive),–
O=C(NC(=O)c1c(F)cccc1F)Nc1cc(Cl)c(OC(F)(F)C(F)C(F)(F)F)cc1Cl (stereo not given),0.0202% (inactive),–
N#Cc1nn(-c2c(Cl)cc(C(F)(F)F)cc2Cl)c(N)c1S(=O)C(F)(F)F (stereo not given),0.166% (inactive),–
CCC(=O)O[C@H]1CC[C@H]2[C@@H]3CCC4=CC(=O)CC[C@]4(C)[C@H]3CC[C@]12C,4.51% [at 24.9 µM] (inactive),–
O=C(CCl)c1ccc(Cl)cc1Cl,–,inactive
CC[n+]1c(-c2ccccc2)c2cc(N)ccc2c2ccc(N)cc21,–,inactive
CCOP(=S)(OCC)O/N=C(\C#N)c1ccccc1,-11.3% (inactive),–
CCNc1nc(Cl)nc(NCC)n1,-2.23% (inactive),–
CCCCCCCCC(=O)NCc1ccc(O)c(OC)c1,-8.86% (inactive),–
COP(=O)(OC)C(O)C(Cl)(Cl)Cl (stereo not given),-1.19% (inactive),–
C[C@H]1C(=O)O[C@@H]2CCN3CC=C(COC(=O)[C@](C)(O)[C@]1(C)O)[C@H]23,3.28% (inactive),–
